Structures are written as SMILES. The whole screen tested about 310,000 compounds, of which about 14,000 (4.5%) showed an effect of 50% or more. The effect is printed as a negative number. This is one part of a sample in which strong results are shown more often than they occur.
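Further: peak tail current of the secondary pulse compared with the same well before compound.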

The target in the test is human ether-à-go-go-related gene (hERG) potassium channel (human, UniProt Q12809). Put plainly: primary screen, population patch clamp on CHO cells stably expressing hERG; higher = less effect of the substance.
Sequence of human ether-à-go-go-related gene (hERG) potassium channel (Q12809 whole entry, looked up): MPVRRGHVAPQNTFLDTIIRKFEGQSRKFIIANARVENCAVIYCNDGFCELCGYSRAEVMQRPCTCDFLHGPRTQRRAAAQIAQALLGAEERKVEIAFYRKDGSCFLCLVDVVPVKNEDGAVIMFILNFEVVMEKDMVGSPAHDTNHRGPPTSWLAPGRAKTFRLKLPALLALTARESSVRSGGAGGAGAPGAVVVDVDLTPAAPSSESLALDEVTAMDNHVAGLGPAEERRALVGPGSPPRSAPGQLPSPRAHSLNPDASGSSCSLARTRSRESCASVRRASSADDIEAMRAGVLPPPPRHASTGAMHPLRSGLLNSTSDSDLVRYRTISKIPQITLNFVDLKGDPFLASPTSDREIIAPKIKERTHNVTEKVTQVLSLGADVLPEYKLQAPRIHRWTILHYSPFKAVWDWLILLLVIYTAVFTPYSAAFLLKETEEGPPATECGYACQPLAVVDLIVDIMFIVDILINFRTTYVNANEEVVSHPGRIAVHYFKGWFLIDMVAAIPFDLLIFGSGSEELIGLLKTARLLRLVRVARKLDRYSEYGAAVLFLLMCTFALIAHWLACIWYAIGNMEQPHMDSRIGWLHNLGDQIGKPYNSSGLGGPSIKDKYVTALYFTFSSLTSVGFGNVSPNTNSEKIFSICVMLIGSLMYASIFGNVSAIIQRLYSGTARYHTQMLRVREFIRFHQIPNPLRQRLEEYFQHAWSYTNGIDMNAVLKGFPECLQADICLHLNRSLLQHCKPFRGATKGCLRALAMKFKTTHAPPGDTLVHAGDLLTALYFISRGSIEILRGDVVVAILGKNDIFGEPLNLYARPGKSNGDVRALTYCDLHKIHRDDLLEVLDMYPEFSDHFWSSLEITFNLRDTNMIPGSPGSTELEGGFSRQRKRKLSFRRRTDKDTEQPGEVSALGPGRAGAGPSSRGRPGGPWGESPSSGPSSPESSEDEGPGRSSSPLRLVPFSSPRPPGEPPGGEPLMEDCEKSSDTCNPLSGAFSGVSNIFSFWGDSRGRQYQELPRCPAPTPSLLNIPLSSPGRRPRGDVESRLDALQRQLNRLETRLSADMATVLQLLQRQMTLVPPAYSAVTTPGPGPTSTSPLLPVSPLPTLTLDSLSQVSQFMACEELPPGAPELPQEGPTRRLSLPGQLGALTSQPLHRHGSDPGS
Turning to `CSc1ncc(CN2CCC(C(=O)Nc3cccc(-c4cscn4)c3)CC2)cn1`, the “hERG current change (%, negative = inhibition) at 10uM” value is reported as -35.7%.

Consider `Cc1ccc(Nc2ccccc2)nn1`, for which the “hERG current change (%, negative = inhibition) at 10uM” value is reported as 18.6%.

`COc1cccc(NC(=O)C2CCN(Cc3cnn(-c4ccccc4)c3-n3cccc3)CC2)c1`: the “hERG current change (%, negative = inhibition) at 10uM” value is on record as -45.5%.

As to `Cc1cc(C)c(S(=O)(=O)N2CCOC2CNC(=O)C(=O)NCCN(C)C)c(C)c1` (stereo not drawn), the “hERG current change (%, negative = inhibition) at 10uM” value was 13.1%.

`NC(=O)C1CCN(C(=O)c2ccc(F)c(S(=O)(=O)N3CCOCC3)c2)CC1`: the “hERG current change (%, negative = inhibition) at 10uM” value is -0.931%.

For the compound `CC1CC(C)CN(CCC(=O)Nc2ccc3c(c2)CCC3)C1.Cl` (stereo not drawn), the “hERG current change (%, negative = inhibition) at 10uM” value is -43.6%.

As to `COc1ccc(C(=O)N/N=C/c2ccc(OC(=O)c3cccc4ccccc34)c([N+](=O)[O-])c2)cc1`, the “hERG current change (%, negative = inhibition) at 10uM” value is listed as 3.57%.

Regarding `CCOC(=O)Cc1csc(NC(=O)Cc2cccs2)n1`, the “hERG current change (%, negative = inhibition) at 10uM” value is 6.28%.

Turning to `OC(C#CCCN1CCCCC1)(c1ccccc1)c1ccccc1`, the “hERG current change (%, negative = inhibition) at 10uM” value is recorded as -53.8%.

For the compound `C=CCN(c1ccccc1)S(=O)(=O)c1cccc(C(=O)NCC(c2ccccc2OC)N2CCCC2)c1` (stereo not drawn), the “hERG current change (%, negative = inhibition) at 10uM” value is -70.5%.

Take `Cc1cccn2c(=O)c3cc(S(=O)(=O)c4ccccc4)c(=N)n(Cc4cccnc4)c3nc12`: the “hERG current change (%, negative = inhibition) at 10uM” value was -66.1%.

Turning to `O=C(O)CNC(=O)c1nc(-c2ccccc2)n(-c2ccccc2)n1`, the “hERG current change (%, negative = inhibition) at 10uM” value is listed as 22.9%.

For the compound `CCc1nn2c(=O)cc(CSCC(=O)Nc3ccccc3F)nc2s1`, the “hERG current change (%, negative = inhibition) at 10uM” value came to 11.3%.

`O=C(CCNC(=O)c1ccc(Cl)cc1)Nc1cccc(S(=O)(=O)N2CCCCC2)c1`: the “hERG current change (%, negative = inhibition) at 10uM” value is recorded as -46%.

`Fc1ccc(Oc2nnnn2-c2ccccc2)cc1`: the “hERG current change (%, negative = inhibition) at 10uM” value was 44.8%.

In the case of `CC[n+]1c(/C=C/C=C/c2ccc(N(C)C)cc2)sc2ccccc21.[O-][Cl+3]([O-])([O-])[O-]`, the “hERG current change (%, negative = inhibition) at 10uM” value was -73.4%.

`O=C(Cc1ccccc1)Nc1ccc(NC(=O)c2ccc(Br)cc2)cc1`: the “hERG current change (%, negative = inhibition) at 10uM” value is 15.4%.

Turning to `O=C(N/N=C/c1ccco1)c1ccccc1OCc1ccccc1Cl`, the “hERG current change (%, negative = inhibition) at 10uM” value is on record as -82.8%.

For `Cc1cc(NC(=O)CSc2nc(=O)n(CCCN(C)C)c3c2CCCC3)no1`, the “hERG current change (%, negative = inhibition) at 10uM” value is -7.06%.

As for `O=C(NC(=S)N1C[C@H]2C[C@H](C1)c1cccc(=O)n1C2)c1ccc(Cl)cc1`, the “hERG current change (%, negative = inhibition) at 10uM” value is -8.28%.

As to `COc1ccc(NC(=O)CCCN2C(=O)C(c3ccccc3)Oc3cccnc32)cc1OC` (stereo not drawn), the “hERG current change (%, negative = inhibition) at 10uM” value came out at 1.23%.

For `O=C(Nc1cccn(Cc2ccc(F)cc2)c1=O)NC1CCCCC1`, the “hERG current change (%, negative = inhibition) at 10uM” value is given as -36.2%.

`COc1ccc(N2C(=O)CC(NCCNc3ccc([N+](=O)[O-])cn3)C2=O)cc1` (stereo not drawn): the “hERG current change (%, negative = inhibition) at 10uM” value was -34%.

`O=C1C(CSCc2ccccc2)NC(=S)N1c1ccccc1` (stereo not drawn): the “hERG current change (%, negative = inhibition) at 10uM” value was 16%.

For `CCOc1ccc(N(CC(=O)Nc2cccc(Br)c2)S(C)(=O)=O)cc1`, the “hERG current change (%, negative = inhibition) at 10uM” value is -1.12%.

Consider `Cc1ccc(/C=C2\C(=O)Nc3ccccc32)o1`, for which the “hERG current change (%, negative = inhibition) at 10uM” value is given as 5.04%.

Consider `C#CCOCCOCCOCCNc1nc(N2CCN(C(=O)CCCCCCCCCCNC(=O)Cn3cc(C[C@@H](C)O)nn3)CC2)nc(N2CCN(C(=O)CCCCCCCCCCNC(=O)[C@H](CCCCN)n3cc(CCCC(=O)O)nn3)CC2)n1`, for which the “hERG current change (%, negative = inhibition) at 10uM” value was -1.72%.

On to `Cc1nc(C(=O)NC2CCOCC2)sc1C1(C)CC(c2ccccc2)=NO1` (stereo not drawn), for which the “hERG current change (%, negative = inhibition) at 10uM” value worked out at -19.8%.

On to `CCOc1ccccc1-c1nc(CN2CCCN(C(=O)c3ccco3)CC2)c(C)o1`, for which the “hERG current change (%, negative = inhibition) at 10uM” value is 9.83%.

For `COc1ccc(NS(=O)(=O)c2cccc(C(=O)NNC(=O)NCCCl)c2)cc1`, the “hERG current change (%, negative = inhibition) at 10uM” value is given as 20.3%.

For `CC1(C)C2CCC(C2)C1(C)NC(=O)C[N+](C)(C)C.[Cl-]` (stereo not drawn), the “hERG current change (%, negative = inhibition) at 10uM” value is given as 12.6%.

With `COc1ccc(O)c(-c2cc(-c3ccccc3[N+](=O)[O-])[nH]n2)c1`, the “hERG current change (%, negative = inhibition) at 10uM” value is on record as -11.7%.

`O=C1CC2(CCCC2)Oc2ccc(Cl)cc21`: the “hERG current change (%, negative = inhibition) at 10uM” value was 8.19%.

As for `O=C(c1cnc2sccn2c1=O)N1CCN(c2ccccc2Cl)CC1`, the “hERG current change (%, negative = inhibition) at 10uM” value is listed as -2.33%.

With `O=C(N/N=C\c1cccc(F)c1)c1ccc(-c2ccccc2)cc1`, the “hERG current change (%, negative = inhibition) at 10uM” value is 27%.

Regarding `COc1cccc(C(=O)NCC(=O)OCC(=O)c2ccccc2)c1`, the “hERG current change (%, negative = inhibition) at 10uM” value is given as 2.59%.

For `Cc1ccc(NC(=S)Nc2c(C)n(C)n(-c3ccccc3)c2=O)cc1Cl`, the “hERG current change (%, negative = inhibition) at 10uM” value is on record as -22.7%.

Consider `O=C(NCc1cccs1)c1cccn2c(=O)c3sccc3nc12`, for which the “hERG current change (%, negative = inhibition) at 10uM” value turned out to be -7.79%.

Take `Cn1c(NC(=O)C(C)(C)Oc2ccc(Cl)cc2)cc(=O)n(C)c1=O`: the “hERG current change (%, negative = inhibition) at 10uM” value is -15%.

Take `CN(C)CCCNc1oc(-c2ccccc2Cl)nc1S(=O)(=O)c1ccc(F)cc1`: the “hERG current change (%, negative = inhibition) at 10uM” value is listed as -59.9%.

Consider `CCCn1c(=N)c(C#N)cc2c(=O)n3ccccc3nc21`, for which the “hERG current change (%, negative = inhibition) at 10uM” value was -9.89%.

In the case of `Cc1ccc(CCCNC(=O)C2CCC(=O)N(Cc3cccc(F)c3)C2)cc1` (stereo not drawn), the “hERG current change (%, negative = inhibition) at 10uM” value is recorded as -53.4%.

Source of the values: PMC4336329 (PLoS ONE, 2015).
